Measurements taken from PubChem BioAssay (Tox21).
Inconclusive results are not listed. Where a call stands in place of a potency, no number is given. Unmarked numbers belong to inactive results. Active and inactive are the calls of the source. Calls follow the shape of the dose curve; as a rule, active = well fitted inhibition curve with a large enough effect in the signal ratio in the repeat runs (not every such curve was filed as active); inconclusive = weak or mixed curves, or effect the other way; inactive = no such curve, though single readings can be large or run the other way; the % refers to the signal ratio.

What follows are compounds tested against Estrogen receptor beta (Homo sapiens) (UniProt Q92731) (assay: qHTS assay to identify small molecule antagonists of the estrogen receptor beta (ER-beta) signaling pathway (AID 1259378)). Settings: ER-beta-UAS-bla HEK293T, beta-lactamase FRET ratio, 16 h; series mostly up to 92.4 µM.
Description: National Center for Advancing Translational Sciences [NCATS]
NIH Chemical Genomics Center [NCGC]
U.S. Environmental Protection Agency [EPA]
National Institutes of Environmental Health Sciences [NIEHS]
National Toxicology Program [NTP]
U.S. Food and Drug Administration [FDA]
Estrogen receptor (ER), a nuclear hormone receptor, plays an important role in development, metabolic homeostasis and reproduction. Two subtypes of ER, ER-alpha and ER-beta, have similar expression patterns with some uniqueness in both types. Endocrine disrupting chemicals (EDCs) and their interactions with steroid hormone receptors like ER causes disruption of normal endocrine function. To identify the compounds that inhibit ER signaling, an ER-beta-UAS-bla GripTite cell line (Life Technologies, Madison, WI, USA) containing a beta-lactamase reporter gene under the control of an UAS response element was used to screen Tox21 10K compound library.
Tox21 Assay Protocol Summary:
ER-beta-UAS-bla HEK293T cells were dispensed at 2,000 cells/4 uL of assay medium containing 2% charcoal stripped FBS per well into black wall/clear-bottom 1536-well plates using a Multidrop Combi (ThermoFisher Scientific, Waltham, MA) dispenser. After the assay plates were incubated at a 37C and 5% CO2 for 6 hr, 23 nL of compounds dissolved in DMSO, positive controls or DMSO only was transferred to the assay plate by a Pintool station (Kalypsys, San Diego, CA), followed by addition of 1 uL (1nM as final concentration) of 17-beta-estradiol (E2) in assay medium using a BioRAPTR FRD (Flying Reagent Dispenser, Aurora Discovery, San Diego, CA). The plates were incubated at 37C and 5% CO2 for 16 hr. Then 1 uL of LiveBLAzerTM B/G FRET substrate was added using a Flying Reagent Dispenser, the plates were incubated at room temperature for 2 hours, and fluorescence intensity was measured by an Envision plate reader (PerkinElmer, Shelton, CT).
Potency is read from the fitted curve at half-maximal effect.

Estrogen receptor beta (Homo sapiens), sequence (Q92731 whole entry, looked up): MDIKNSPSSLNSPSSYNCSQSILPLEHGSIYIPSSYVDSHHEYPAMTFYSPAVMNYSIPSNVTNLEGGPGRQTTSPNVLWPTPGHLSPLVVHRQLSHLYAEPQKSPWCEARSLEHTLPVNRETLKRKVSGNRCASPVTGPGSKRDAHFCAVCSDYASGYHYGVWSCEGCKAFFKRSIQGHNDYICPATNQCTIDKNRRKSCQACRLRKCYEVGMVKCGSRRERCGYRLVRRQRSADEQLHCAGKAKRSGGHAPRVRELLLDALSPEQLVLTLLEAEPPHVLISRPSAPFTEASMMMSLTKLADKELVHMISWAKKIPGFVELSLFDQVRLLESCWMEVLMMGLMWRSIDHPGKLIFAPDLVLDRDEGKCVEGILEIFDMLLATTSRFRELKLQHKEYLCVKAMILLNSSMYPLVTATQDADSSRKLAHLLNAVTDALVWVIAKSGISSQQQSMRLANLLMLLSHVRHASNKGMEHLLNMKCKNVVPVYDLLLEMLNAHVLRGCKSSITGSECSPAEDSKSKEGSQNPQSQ

| Compound | Potency | activity, negative = inhibition |
| --- | --- | --- |
| CC(=O)OCC(C)C | inactive | – |
| CCC(C)(C)C(=O)O | inactive | – |
| CCCCCCC(O)CCCCCCCCCCC(=O)OC (stereo not given) | inactive | – |
| Cc1cccc(C)c1NC(=O)c1cc(S(N)(=O)=O)c(Cl)cc1O | inactive | – |
| O[C@@H](CNC[C@H](O)[C@H]1CCc2cc(F)ccc2O1)[C@@H]1CCc2cc(F)ccc2O1 | 8.41 µM (active) | – |
| O=S(=O)(Cl)c1c(Cl)cccc1Cl | inactive | – |
| CCCCCCCCCCCCCC(=O)OCC(O)CO (stereo not given) | inactive | – |
| Cc1oc(=O)oc1COC(=O)[C@@H]1N2C(=O)[C@@H](NC(=O)[C@H](N)c3ccccc3)[C@H]2SC1(C)C | inactive | – |
| CC(C)C(=O)OCCOc1ccccc1 | inactive | – |
| CC(=O)c1ccc[nH]1 | inactive | – |
| Nc1nc(-c2ccc([N+](=O)[O-])cc2)cs1 | inactive | – |
| CCC(=O)OCc1ccc(OC)cc1 | inactive | – |
| CNC1CCCN(c2c(F)cc3c(=O)c(C(=O)O)cn(C4CC4)c3c2OC)C1 (stereo not given) | inactive | – |
| O=C1NC(=O)c2cccc3cccc1c23 | inactive | – |
| Cc1cc([N+](=O)[O-])ccc1N | inactive | – |
| CSSc1ccoc1C | inactive | – |
| C=C(C)c1ccccc1 | inactive | – |
| CCN(CC)c1cccc(O)c1 | inactive | – |
| O=C(O)CCC(=O)OC[C@@H](NC(=O)C(Cl)Cl)[C@H](O)c1ccc([N+](=O)[O-])cc1 | inactive | – |
| O=NN(CCCl)C(=O)NCCCl | inactive | – |

| Compound | Potency | activity, negative = inhibition |
| --- | --- | --- |
| COc1cc(OC)c2ccc(=O)oc2c1 | inactive | – |
| COc1ccc(C2C(=O)c3ccccc3C2=O)cc1 | inactive | – |
| O=[N+]([O-])c1ccc2ncccc2c1 | inactive | – |
| Cc1c(C2(c3cc(Br)c(O)c(Br)c3C)OS(=O)(=O)c3ccccc32)cc(Br)c(O)c1Br | inactive | – |
| COc1ccc(-c2cc(C(F)F)nn2-c2ccc(S(N)(=O)=O)cc2)cc1F | inactive | – |
| CC(C)(C)NCC(O)COc1cccc2c1C[C@H](O)[C@H](O)C2 (stereo not given in full) | inactive | – |
| CC(C)C1CCC(C(=O)N[C@H](Cc2ccccc2)C(=O)O)CC1 (stereo not given in full) | inactive | – |
| Cc1ccc(S(=O)(=O)NC(=O)NC2CCCCC2)cc1 | inactive | – |
| O=C1CC[C@@H](C(=O)O)N1 | inactive | – |
| C1=CCC2CC=CC2C1 (stereo not given) | inactive | – |
| OCC(CO)n1cnc(-c2ccc(F)cc2)c1-c1ccnc(Oc2ccccc2)n1 | inactive | – |
| CCOCCC(=O)OCC | inactive | – |
| CCCCCCCCCCCCCCN(C)C | – | 3.58% [at 19 µM] |
| [Cl][Nd]([Cl])[Cl] | inactive | – |
| COC(OC)OC | inactive | – |
| CC(=O)Oc1cccc(O)c1 | inactive | – |
| CCCC(=O)OC(=O)CCC | inactive | – |
| CSCC[C@H](NC(=O)[C@H](Cc1c[nH]c2ccccc12)NC(=O)CCNC(=O)OC(C)(C)C)C(=O)N[C@@H](CC(=O)O)C(=O)N[C@@H](Cc1ccccc1)C(N)=O | inactive | – |
| CCc1ccc(C)cc1 | inactive | – |
| CC(C)(O)CCc1ccccc1 | inactive | – |
